From PubChem BioAssay AID2615 (Southern Research Specialized Biocontainment Screening …, 2010)
Calls of active or inactive are those of the source. No rule for the calls is given here.

Assay: SV40 cytopathic effect inhibition and cytotoxicity, confirmation, SV40 T antigen inhibitor project, BSC cells (AID 2615)
Settings: outcome: CPE inhibition; viability: CPE inhibition, viability, at 100 µM, stronger effect = lower value

## CCN(CC)C(=O)c1ccc2nc(N)sc2c1
  outcome: inactive
  viability: 87.6%

## ClC(Cl)(c1nnnn1-c1ccc(Br)cc1)c1nnnn1-c1ccc(Br)cc1
  outcome: inactive
  viability: -0.31%

## Cc1cc(C)c2c(=O)n(CC(=O)Nc3cccc(Cl)c3C)sc2n1
  outcome: inactive
  viability: 2.65%

## Nc1nc2ccc(C(=O)N3CCCCC3)cc2s1
  outcome: inactive
  viability: 103%

## ClC(Cl)(c1nnnn1-c1ccccc1)c1nnnn1-c1ccccc1
  viability: 0.34%

## Nc1nc2ccc(C(=O)N3CCOCC3)cc2s1
  outcome: inactive
  viability: 101%

## Nc1nc2ccc(S(=O)(=O)N3CCCCC3)cc2s1
  outcome: inactive
  viability: 0.95%

## COc1ccc(-n2nnnc2C(Cl)(Cl)c2nnnn2-c2ccc(OC)cc2)cc1
  outcome: inactive
  viability: 6.3%

## Cc1ccc2c(c1)C1C=CCC1C(C(=O)O)N2 (configuration not stated)
  outcome: inactive
  viability: 41.3%
